mHTT CaM bind – mHTT-calmodulin interaction abrogation | inhibition, % at 15 µM | 3.6% of 190,000 active | AID 1671202 | AlphaScreen His-mHTT/GST-CaM binding, luminescence | P42858
Pf apPOL inh – Pf-apPOL DNA polymerase inhibition | Recombinant Pf-apPOL, molecular beacon fluorescence, 1.5 h | inhibition, % at 10 µM | 0.25% of 210,000 active | AID 1794808
Large screens that a line does not name were inactive. The entries come from a sample that favours hits as a whole. No stated cut-off is given here; in the data, active means inhibition above about 50%; inactive means the rest.

CC(=O)N1CCC2(CC1)N=C(c1ccc(F)cc1)CC(c1cc(Cl)ccc1O)N2 (stereo unspecified)	none
CCN1/C(=C/c2cccc[n+]2C)C=Cc2ccccc21	none
Cc1cccc(NC(=O)C(=O)NCc2ccccn2)n1	none
CC(C)NC(=O)CNc1ccccc1-c1nc2ccccc2[nH]c1=O	none
COc1ccc(C2CC(=O)Oc3c(C(CCN4CCOCC4)c4cc(OC)c(OC)c(OC)c4)c(OC)cc(OC)c32)cc1 (stereo unspecified)	none
NS(=O)(=O)c1ccc(NC(=O)c2ccc(F)cc2)cc1	none
CNC(=O)C(C1CCCC1)N1CCN(C(=O)c2ccc(C)cc2)CC1 (stereo unspecified)	none
CCN(CC)c1ccc(/C=C2/C(=O)ON=C2C)cc1	mHTT CaM bind 50
COc1ccccc1N1CCN(S(=O)(=O)C2CC2)CC1	none
O=C(NC1CC2CC1N(C(=O)CCc1ccccc1)C2)c1cccs1 (stereo unspecified)	none
COc1cc(OC)c(CNc2ccc3c(c2)CCC3)cc1Br	mHTT CaM bind 85
Cc1cc(OCc2nc(C(=O)NC(C)C)cs2)ccc1Cl	mHTT CaM bind 66
COc1ccc(NC(=O)N(CCCN2CCOCC2)Cc2cccnc2)c(OC)c1	Pf apPOL inh 68.4
O=C(Cn1nnc(-c2ccccc2)n1)Nc1cccc([N+](=O)[O-])c1	none
Cc1cc(/C=C2\C(=O)NC(=O)N(c3ccccc3)C2=O)c(C)n1-c1cccc([N+](=O)[O-])c1	mHTT CaM bind 59
Cc1ccnc(NC(=O)C2c3ccccc3C(=O)N3CCc4ccccc4C23)c1 (stereo unspecified)	none
Cc1cccc(S(=O)(=O)NC2CCN(c3ccccc3)C2=O)c1 (stereo unspecified)	Pf apPOL inh 59.8
COc1cc(-c2c(CCO)sc3ccccc23)cc(OC)c1OC	mHTT CaM bind 97
Cc1cc(N2C(=O)c3ccc(C(=O)O)cc3C2=O)no1	none
Cc1ccnc(Nc2nc(CC(=O)Nc3nnc(C)s3)cs2)c1	mHTT CaM bind 56
CC(C)C(=O)N1CCCC(c2ccnc(Nc3cccc(F)c3)n2)C1 (stereo unspecified)	none
O=c1ccc(-c2noc(-c3ccc4ccccc4n3)n2)c[nH]1	none
Cc1ccc(C)c(Cc2c(C)nc3c(C(=O)NCCc4ccccc4)cnn3c2C)c1	mHTT CaM bind 66.0
Cc1ccc(Cl)cc1NC(=O)Cc1cccs1	none
COc1ccc(-c2coc3c(C)c4oc(=O)c5c(c4cc23)CCC5)cc1	none
CSc1nc(N)nc(SC/C=C/c2ccccc2)c1C#N	none
Cc1ccc(N2CCN(C(=O)c3ccnc(N4CCNC(c5ccccc5)C4)c3)CC2)cc1 (stereo unspecified)	none
CC1=C(C#N)C(c2cccnc2)C2=C(CC(c3ccc(Cl)cc3)CC2=O)N1 (stereo unspecified)	none
Cc1ccccc1-n1nc2c(c1NC(=O)c1ccc(Cl)c([N+](=O)[O-])c1)CSC2	mHTT CaM bind 56
Cc1ccc(NC(=O)CN(C)S(=O)(=O)c2ccc3[nH]c4c(c3c2)CCCC4)c(C)c1	none
O=C(Nc1c2c(nn1-c1ccc([N+](=O)[O-])cc1)CSC2)c1ccco1	none
CCCC(=O)Nc1ccc2c(c1)CC(C(=O)NCc1ccc(C)cc1)CO2 (stereo unspecified)	none
COc1ccc(Cl)cc1C(=O)N1CCN(C2=NN=C(c3cccs3)CS2)CC1	mHTT CaM bind 68
Cc1ccc(NC(=O)C2(S(=O)(=O)c3ccc(Cl)cc3)CC2)cc1F	Pf apPOL inh 84
CCS(=O)(=O)c1ccc(-c2nnc(NC(=O)C3CCCN(S(C)(=O)=O)C3)o2)cc1 (stereo unspecified)	none
COc1cccc(C2=NC(C(C)C)NC(c3ccccc3O)C2)c1 (stereo unspecified)	none
CC[C@H]1c2[nH]c3ccc(C(C)C)cc3c2[C@@H]2CCN3C(=O)CCC[C@H]1[C@H]23	mHTT CaM bind 71
CCc1ccccc1NC(=O)N1CCc2cn(CCOC)c3cccc(c23)C1	none
O=C(c1cccc(N2CCNC(c3ccccc3)C2)n1)N1CCN(c2ccc(F)cc2)CC1 (stereo unspecified)	mHTT CaM bind 51
O=S(=O)(c1ccc(F)cc1F)N1CCc2nc(-c3ccc(F)cc3)ncc2C1	none
O=C(Nc1ccc2cn[nH]c2c1)c1ccc([N+](=O)[O-])o1	none
O=C(Nc1nnc(-c2ccc(F)cc2)o1)c1ccc(S(=O)(=O)N2CCCc3ccccc32)cc1	none
Cc1ccc2oc(-c3cc(N)ccc3O)nc2c1	none
O=C(Nc1ccc(S(=O)(=O)Nc2ccccc2)cc1)c1ccc([N+](=O)[O-])cc1	none
CC(=O)Nc1c(C(=O)c2ccc(F)cc2)oc2ccc(Cl)cc12	none
COc1ccc(-c2csc(Nc3ncccc3C)n2)cc1C	none
COCCNc1nc(SCc2ccccc2Cl)nc2ccccc12	mHTT CaM bind 58.0
CC1CCCCN1CCCNC(=O)c1ccc2c(c1)NC(=O)C(N1CCCCC1)S2 (stereo unspecified)	none
COc1cc(CN2CCSCC2)cc(I)c1O	none
Cc1ccccc1NC(=O)C(C)n1ccc2c(C)nn(C)c2c1=O (stereo unspecified)	none
Cc1noc(-c2nn(C)c3c2CN(C(=O)Nc2ccc(F)cc2)CC3)n1	none
N#Cc1ccc([N+](=O)[O-])s1	none (no result: mHTT CaM bind)
CCOC1CCN(C(=O)NC2CCCCC2)CC1	none
Nc1c(C(=O)c2ccc(Cl)cc2)sc2[nH]c(=O)c(C(=O)O)cc12	mHTT CaM bind 59
COc1ccc(CNC(=O)C2(C)Cc3ccccc3C(=O)N2Cc2ccc(OC)cc2)cc1 (stereo unspecified)	none
COc1ccc(-c2n[nH]c(C)c2Oc2ccc(F)cc2)c(O)c1	none
CCc1ccccc1N(CC(=O)Nc1ccccc1C(=O)NC(C)C)S(C)(=O)=O	none
O=C(NCc1ccc(F)cc1)C(=O)NCC(O)Cc1ccccc1 (stereo unspecified)	none
Fc1ccc(C2=NCCC(c3ccccc3)O2)cc1 (stereo unspecified)	mHTT CaM bind 51
CCOC(=O)C(C)Oc1ccc2c(c1)OC(=Cc1ccccc1OC)C2=O (stereo unspecified)	none
COc1ccccc1NC(=O)Nc1cccc2cccnc12	none
COc1ccc(/C=c2\sc3nc4ccccc4n3c2=O)cc1O	none
O=[N+]([O-])c1cc2c(cc1C=Nc1ccc(Nc3ccccc3)cc1)OCO2	mHTT CaM bind 85
Cc1ccc(C2CC(c3cccs3)n3ncnc3N2)cc1 (stereo unspecified)	none
O=c1[nH]c2ccccc2n1CCCSc1nccc2ccccc12	mHTT CaM bind 100.0
CC(C)c1nnc(C2CCN(C(=O)Nc3ccc(C(F)(F)F)cc3)CC2)o1	none
CCCc1[nH]nc2c1C1(C(=O)N(CC(=O)O)c3ccccc31)C(C#N)=C(N)O2 (stereo unspecified)	none
Cc1cc2n(n1)CCC(=O)N2CCCC(=O)N1CCN(c2cc(Cl)ccc2C)CC1	mHTT CaM bind 83.9
CC(=O)Nc1nc(C)c(-c2csc(Nc3ccc(N(C)C)cc3)n2)s1	mHTT CaM bind 96
CCOc1ccc(C(c2c(C)[nH][nH]c2=O)c2c(C)[nH][nH]c2=O)cc1	none
COc1ccccc1C(=O)Nc1ccc(NC(=O)C(C)C)cc1	none
Brc1ccc2c(c1)c1c3n2CCNC3CCC1 (stereo unspecified)	mHTT CaM bind 75
Cc1cccc(CNC(=O)c2nn(C)c3c2CN(C(=O)CC2CCCC2)CC3)c1	mHTT CaM bind 55
O=[N+]([O-])C(/C=C(\Cl)[N+](=O)[O-])=C1Nc2ccccc2N1	mHTT CaM bind 88
CCC(=O)N1CCc2c(C(=O)NC3CCCCCC3)cccc21	none
